Among the data in PubChem BioAssay AID743313 (Broad Institute, 2014) are outcome values, retold here.

Each structure is given as a SMILES string. The source made the active and inactive calls.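 The calls were made as follows: active = cell killing with a fitted half-maximal concentration no more than twice the top valid dose used; inconclusive = flat curve with a moderate signal drop, or poor fit; inactive = the rest.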

This assay is described as follows: HepG2 cell cytotoxicity, dose response, cytotoxicity control, plate reader, dry powder, set 7 (AID 743313). Conditions: HepG2 viability, ATP luminescence (CellTiter-Glo), 72 h; series mostly up to 26 µM.

Take `Cc1ccc(OCCn2c(SCCO)nc3ccccc32)c(C(C)C)c1`: the call was inactive.
For the compound `Fc1cccc2c1[nH]c(=S)n2CCOc1ccccc1`, the result was inactive.
With `Cc1cccc(OCCn2c(=S)[nH]c3ccccc32)c1C` the entry was “inactive”; with `c1ccc(OCCn2cnc3ccccc32)cc1`, “inactive”; with `CC(C)c1ccccc1NCCn1c(=S)[nH]c2ccccc21`, “inactive”.
The result for `S=c1[nH]c2cccc(Cl)c2n1CCOc1ccccc1` reads “inactive”; that for `COc1ccc(OCCn2c(=S)[nH]c3ccccc32)cc1`, “inactive”.
The result for `Cc1ccc(C)c(OCCn2c(=S)[nH]c3ccccc32)c1` reads “inactive”; that for `CC(C)(C)c1ccccc1OCCn1c(=S)[nH]c2ccccc21`, “inactive”; that for `Fc1ccc2[nH]c(=S)n(CCOc3ccccc3)c2c1`, “inactive”.
With `CSc1nc2ccccc2n1CCOc1cc(C)ccc1C(C)C`, the compound was called inactive.
In the case of `CC(C)c1ccc(OCCn2c(=S)[nH]c3ccccc32)cc1`, the call was inactive.
Consider `S=c1[nH]c2ccccc2n1CCOc1ccccc1Cl`, for which the call was inactive.
With `CC(C)c1ccccc1OCCn1c(=S)[nH]c2ccccc21` the entry was “inactive”; with `COc1cccc(OCCn2c(=S)[nH]c3ccccc32)c1`, “inactive”.
With `Cc1ccc(OCCn2c(C)nc3ccccc32)cc1`, the outcome was inactive.
With `COc1ccccc1OCCn1c(=S)[nH]c2ccccc21`, the outcome was inactive.
The result for `Cc1ccc(C(C)C)c(OCCn2c(=S)[nH]c3cccc(C)c32)c1` reads “inactive”.
The result for `Cc1cccc(OCCn2c(=S)[nH]c3cc(F)ccc32)c1` reads “inactive”.
As for `Cc1ccc(C(C)C)c(OCCn2c(=S)[nH]c3c(C)cccc32)c1`, the compound was classed as inactive.
The result for `Cc1ccc(C(C)C)c(OCCn2c(CO)nc3ccccc32)c1` reads “inactive”.
